3T3 cytotox: Cytotoxic Profiling in NIH 3T3 Cell Line of Diverse Libraries Using Quantitative High-Throughput Screening; Potency, µM (titrated, usually from 96.7 µM), hits mostly inhibitors; NIH 3T3 viability, CellTiter-Glo ATP luminescence, 48-72 h; 94,000 tested, 4.3% active; AID 1345082, 2018; also: nearly all actives have a fitted effect of over 55% in size
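Cytotoxicity is measured as loss of cellular ATP: NIH 3T3 cells (400/well) are exposed to compound for 48 or 72 hr at 37 °C, then CellTiter-Glo luminescence is imaged after 10 min at room temperature.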
Luciferase inh: Firefly luciferase inhibition profiling of diverse chemical library using quantitative high-throughput screening; Potency, µM (top dose mostly 115 µM), actives largely listed as inhibitors; 76,000 tested, 2.5% active; purified P. pyralis luciferase, luminescence, biochemical; also: nearly all actives have a fitted effect of over 65% in size
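Purified 10nM P. pyralis luciferase with 10uM D-luciferin and 10uM ATP in 50mM Tris acetate pH 7.5, 10mM Mg acetate, 0.01% Tween-20, 0.05% BSA. qHTS titration; luminescence read by CCD imager.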
NPR1 antag: Natriuretic polypeptide receptor (hNpr1) antagonism - Primary qHTS | HEK293 hNpr1 GloSensor cGMP, ANP-stimulated luminescence | AID 1347048, 2019 | Atrial natriuretic peptide receptor 1 (Homo sapiens), P16066 | Potency, µM (highest dose often 46.3 µM), actives largely listed as inhibitors | 76,000 tested, 1.6% active; calls by dose curve; also: nearly all actives have a fitted effect of over 60% in size
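Compound pre-incubated 30 min at room temperature on GloSensor-loaded HEK293 cells stably carrying hNpr1 and the pGS-40F cGMP biosensor. Stimulation uses hNppA at 0.1 nM final; luminescence is taken at baseline and 20 min post-agonist.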
HEK293 tox: Cytotoxic Profiling in HEK 293 Cell Line of Diverse Libraries Using Quantitative High-Throughput Screening | HEK 293 viability, ATP luminescence (CellTiter-Glo), 48-72 h | Potency, µM (highest dose often 115 µM), most hits filed as inhibitors | 94,000 tested, 6.6% active | AID 1345083, 2018; also: nearly all actives have a fitted effect of over 60% in size
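Pintool-delivered compounds were incubated with HEK 293 cells (250 cells/well) at 37 degree Celsius for 48 or 72 hr. ATP-dependent luminescence (CellTiter-Glo) then reported remaining viable cells.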
Numbers stand for hits. Sampled rows, rich in hits. Any-hit rate of the full collection: about 11%. Unless noted, calls follow the shape of the dose curve; as a rule, active = well fitted curve in the direction sought with a large enough effect; inconclusive = small, poorly fitted or top-dose-only effect, or another doubt; inactive = no such curve, though single readings can be large; an effect the other way counts as inactive or inconclusive.

For COc1ccc(-c2cccc(C(=O)N3CCC(NC(=O)c4ccncc4)CC3)c2)nn1 the results were 3T3 cytotox inactive and HEK293 tox inactive.
`Cc1ccc(C(=O)N2CCC(n3cc(-c4nc(-c5ccccc5)no4)nn3)C2)s1` (stereo unspecified) gave 3T3 cytotox inactive, Luciferase inh inactive, NPR1 antag inconclusive and HEK293 tox inconclusive.
`COC1CCN(CC2CCCCCN2C(=O)c2ccc(F)cc2)CC1` (stereo unspecified) gave 3T3 cytotox inactive and HEK293 tox inactive.
CN1CCN(Cc2ccc(Nc3cnc4ccc(N5CCOCC5)nn34)cc2)CC1 was read as 3T3 cytotox inactive, Luciferase inh inactive, NPR1 antag inactive and HEK293 tox inconclusive.
For O=C(N[C@H]1CCN2C(=O)c3cc(-c4ccc5c(c4)OCO5)ccc3NC(=O)[C@H]12)c1cccc(F)c1 the results were 3T3 cytotox 79µM, Luciferase inh inactive, NPR1 antag inactive and HEK293 tox inconclusive.
`Fc1ccccc1-c1cnc2n[nH]c(-c3ccccc3)c2n1` gave 3T3 cytotox 89µM, Luciferase inh inactive, NPR1 antag inactive and HEK293 tox 112µM.
`COc1ccc2nc(C[C@@H]3C[C@@H](C(C)C)[C@H](CNC4CCCCC4)C=C3C)[nH]c2c1` gave 3T3 cytotox 22.4µM, Luciferase inh inactive, NPR1 antag inactive and HEK293 tox 28.2µM.
CSc1ccc(-c2cccc(CN3CCC(NC(=O)c4ccc(C)cc4)CC3)c2)cc1 was read as 3T3 cytotox inactive and HEK293 tox inactive.
`Cc1cc(C)c(CNC(=O)c2cc(-c3ccccc3C)cc3c2OCCN3C(C)C)c(=O)[nH]1` gave 3T3 cytotox inconclusive, Luciferase inh inactive, NPR1 antag inactive and HEK293 tox inconclusive.
Screening O=C(CC1CCCCC1)N1CCCC(c2noc(COc3ccccc3)n2)C1 (stereo unspecified) returned 3T3 cytotox 40µM, Luciferase inh inactive, NPR1 antag inconclusive and HEK293 tox inconclusive.
COc1cccc(-c2ccnc3nc(-c4cccs4)nn23)c1 was read as 3T3 cytotox inconclusive, Luciferase inh 15.8µM, NPR1 antag inactive and HEK293 tox inconclusive.
For COCC(=O)Nc1nc2c(s1)C[C@@H]1[C@](C)(CO)[C@H](O)CC[C@@]1(C)[C@@H]2CC(=O)N1CCC(C)CC1 the results were 3T3 cytotox inactive, Luciferase inh inactive, NPR1 antag inactive and HEK293 tox inactive.
Screening Cc1ccc(-c2cc3c(=O)n(CCNC(=O)Cc4c[nH]c5ccccc45)ccn3n2)c(C)c1 returned 3T3 cytotox inactive, Luciferase inh inconclusive, NPR1 antag inconclusive and HEK293 tox 39.8µM.
`O=[S+]([O-])(Nc1ccccc1)c1ccc2c(c1)OCCN(Cc1ccc(F)cc1)C2` gave 3T3 cytotox 50.1µM, Luciferase inh inactive, NPR1 antag inconclusive and HEK293 tox 70.8µM.
For COc1ccc(-c2cc3c(=O)n(CCNC(=O)c4n[nH]c5c4CCCC5)ccn3n2)cc1 the results were 3T3 cytotox inactive, Luciferase inh inconclusive, NPR1 antag inconclusive and HEK293 tox inactive.
Screening COc1ccc(C(=O)N2CCC3(CC2)C(=NC2CCCCC2)NC(=O)N3c2cc(F)cc(F)c2)cc1 returned 3T3 cytotox 31.6µM and HEK293 tox inactive.
Screening Cc1ccc([S+](=O)([O-])N2CCCC(c3nn(-c4ccccn4)c(=O)[nH]3)C2)cc1 (stereo unspecified) returned 3T3 cytotox inconclusive and HEK293 tox inactive.
Screening O=C(NC1CCN(c2cc(-c3ccc(Cl)cc3)[nH]n2)C1)c1ccc2c(c1)OCO2 (stereo unspecified) returned 3T3 cytotox inconclusive, Luciferase inh inactive, NPR1 antag inactive and HEK293 tox inconclusive.
Cc1cc(C)c(C)c(S(=O)(=O)NC2CCN(c3ccc(=O)n(CC4CC4)n3)CC2)c1C was read as 3T3 cytotox inconclusive, Luciferase inh inactive, NPR1 antag inconclusive and HEK293 tox 32µM.
`Cc1cc(C)cc(-c2ccc(CN3CCCC3C(=O)NCCc3ccc(F)cc3)cc2)c1` (stereo unspecified) gave 3T3 cytotox inconclusive and HEK293 tox 45µM.
For CCC1(N2CCN(C(=O)Nc3cccc(F)c3C)CC2)CCN(C(=O)C(C)C)C1 (stereo unspecified) the results were 3T3 cytotox inactive, Luciferase inh inconclusive, NPR1 antag inactive and HEK293 tox inactive.
COCC1CN(Cc2ccc(C(F)(F)F)cc2)CC12CCNCC2 (stereo unspecified) was read as 3T3 cytotox inconclusive, Luciferase inh inactive, NPR1 antag inactive and HEK293 tox inconclusive.
For O=C(N[C@@H]1CN(Cc2cccc(F)c2)C[C@H]1CO)c1ccccc1 the results were 3T3 cytotox inconclusive, Luciferase inh inactive, NPR1 antag inactive and HEK293 tox 7.1µM.
`CN1CCCCCC(O)c2cc(C(=O)Nc3cccc(OC(F)(F)F)c3)ccc21` (stereo unspecified) gave 3T3 cytotox 28µM, Luciferase inh inactive, NPR1 antag inconclusive and HEK293 tox 25µM.
Screening CC(=O)NC1(C)CCCN(Cc2cccc(-c3c(C)noc3C)c2)C1 (stereo unspecified) returned 3T3 cytotox inconclusive, Luciferase inh inactive, NPR1 antag inactive and HEK293 tox inactive.
`O=C(CN1CCCc2nc(-c3ccncc3)ncc2C1=O)NCCN1CCOCC1` gave 3T3 cytotox inactive, Luciferase inh inactive, NPR1 antag inactive and HEK293 tox inactive.
Screening O=C1N[C@@H]2CCN(S(=O)(=O)c3ccccc3)[C@@H]2C(=O)N1c1ccc(Oc2ccccc2)cc1 returned 3T3 cytotox inactive, Luciferase inh inactive, NPR1 antag inactive and HEK293 tox inactive.
CNC(=O)c1cccc(-c2cnc(Nc3cccc(F)c3)c3c2CCO3)c1 was read as 3T3 cytotox inconclusive, Luciferase inh 22µM, NPR1 antag inactive and HEK293 tox inconclusive.
`CC(C)c1ccc(OCc2nnc(C(=O)N3CCC[C@@H]3C)n2-c2cccnc2)cc1` gave 3T3 cytotox 14µM, Luciferase inh inactive, NPR1 antag inactive and HEK293 tox inconclusive.
`Cc1cc2nc3n(c(=O)c2n1CC(=O)Nc1ccc(Br)cc1F)CCCCC3` gave 3T3 cytotox inconclusive, Luciferase inh inactive, NPR1 antag inactive and HEK293 tox 25.1µM.
COc1cc(F)ccc1-c1cn(C)c(=O)n2cc(CN3CCOCC3)nc12 was read as 3T3 cytotox 112µM, Luciferase inh inactive, NPR1 antag inactive and HEK293 tox inactive.
For Cn1cc(CN2Cc3c(cc(N4CCOCC4)nc3-c3cccc(F)c3)C2=O)cn1 the results were 3T3 cytotox inconclusive, Luciferase inh inactive, NPR1 antag inactive and HEK293 tox 89.1µM.
`O=C(C1CN(c2ccc(F)cc2)C(=O)N1)N1CCN(Cc2ccccc2)CC1` (stereo unspecified) gave 3T3 cytotox 28.2µM, Luciferase inh inactive, NPR1 antag inactive and HEK293 tox 25.1µM.
`O=C(NCc1ccc2c(c1)OCO2)c1cnc2c(c1)N(C(=O)CCc1ccccc1)CCC2` gave 3T3 cytotox inconclusive, Luciferase inh inactive, NPR1 antag inactive and HEK293 tox inconclusive.
CCc1noc(-c2nc(-c3ccccc3OC)no2)n1 was read as 3T3 cytotox inactive, Luciferase inh inactive, NPR1 antag inactive and HEK293 tox inconclusive.
